# In PubChem BioAssay (Tox21):
# Inconclusive results are not listed. Entries that show only a call come without a potency. Activity calls are given as the source filed them. Calls come from the whole dose curve; as a rule, active = well fitted curve in the direction sought with a large enough effect in the repeat runs; inconclusive = weak or mixed curves; inactive = no such curve, though single readings can be large; an effect the other way counts as inactive or inconclusive.
# Target: Cytochrome P450 1A2 (Homo sapiens) (UniProt P05177)
# Assay: Cytochrome P450 Family 1 Subfamily A Member 2 (CYP1A2) small molecule antagonists: luciferase reporter qHTS assay (AID 1671199); note: potency is the fitted concentration of half-maximal effect
# Conditions: P450-Glo CYP1A2 enzyme, luciferin luminescence, 1 h; series mostly up to 53 µM
# Summary of the method: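 Read-out is luminescence from luciferin detection reagent (20 min) proportional to CYP1A2 activity; compounds in DMSO preincubated 10 min with enzyme and proluciferin substrate, then NADPH regeneration solution, 1 h, room temperature.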
# Note: nearly all actives have a fitted effect of over 50% in size.
# Cytochrome P450 1A2 (Homo sapiens), sequence (P05177 whole entry, looked up): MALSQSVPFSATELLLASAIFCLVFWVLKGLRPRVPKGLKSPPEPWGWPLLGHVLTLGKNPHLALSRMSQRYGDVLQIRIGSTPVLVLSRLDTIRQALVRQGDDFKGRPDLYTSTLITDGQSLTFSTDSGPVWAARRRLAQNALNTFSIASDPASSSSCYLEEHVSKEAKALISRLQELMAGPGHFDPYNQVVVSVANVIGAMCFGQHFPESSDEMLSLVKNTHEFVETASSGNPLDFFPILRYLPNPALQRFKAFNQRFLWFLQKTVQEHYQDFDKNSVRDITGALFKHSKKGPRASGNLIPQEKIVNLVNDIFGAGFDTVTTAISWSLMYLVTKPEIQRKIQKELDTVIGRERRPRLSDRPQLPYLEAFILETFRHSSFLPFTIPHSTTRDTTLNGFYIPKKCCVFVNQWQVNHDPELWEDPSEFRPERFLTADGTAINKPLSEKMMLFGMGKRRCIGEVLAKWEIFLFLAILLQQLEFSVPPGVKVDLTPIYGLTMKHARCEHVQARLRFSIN
row,SMILES,Potency
1,CC1(C)S[C@@H]2[C@H](N=CN3CCCCCC3)C(=O)N2[C@H]1C(=O)O,inactive
2,CC(C)N(c1ccccc1)C(C)C,inactive
3,COP(=O)(OC)OC(c1ccc(Cl)cc1)P(=O)(OC)OC (stereo not given),inactive
4,CCCC(=O)C(C)=O,inactive
5,C[C@@H](Oc1ccc(CNC(=O)c2cccnc2Oc2ccc3c(c2)OCO3)c(F)c1)C(=O)O,inactive
6,CO[C@@H]1[C@@H](OC(N)=O)[C@@H](O)[C@H](Oc2ccc3c(O)c(NC(=O)c4ccc(O)c(CC=C(C)C)c4)c(=O)oc3c2C)OC1(C)C,inactive
7,C=COCCOCCOCCOC=C,35.6 µM (active)
8,CC(COC(C)(C)C)OCCCO (stereo not given),inactive
9,CC(C)CCCC(C)(C)O,inactive
10,CCC(CC)CO,inactive
11,C=C(C)C(=O)OCCOP(=O)(O)OCCOC(=O)C(=C)C,inactive
12,CCCCOC(=O)c1ccccc1,inactive
13,CN=C(NC#N)Nc1ccc(C2=NNC(=O)CC2C)cc1 (stereo not given),inactive
14,CC(=O)N[C@@H](CCC(=O)O)C(=O)O,inactive
15,CCCOC(=O)C(C)O (stereo not given),40.8 µM (active)
16,C[C@H](CCC(=O)O)[C@H]1CC[C@H]2[C@@H]3C(=O)C[C@@H]4CC(=O)CC[C@]4(C)[C@H]3CC(=O)[C@]12C,inactive
17,CCCC/C=C\CCCCCCCCCC=O,inactive

# Target: Voltage-gated inwardly rectifying potassium channel KCNH2 (Homo sapiens) (UniProt Q12809)
# Assay: Human Ether-a-go-go-Related Gene (hERG) channel small molecule antagonists: fluorescence cell-based qHTS assay (AID 1671200);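 note: hERG-expressing U2OS cells given a thallium stimulus after FluxOR II dye loading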
# Conditions: hERG-U2OS cells, FluxOR thallium flux fluorescence; series mostly up to 76.8 µM
# Summary of the method: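 Measured: Tl+ flux via fluorescence (480/540 nm) in hERG-expressing U2OS cells after 1 h dye loading at room temperature.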
# Voltage-gated inwardly rectifying potassium channel KCNH2 (Homo sapiens), sequence (Q12809 whole entry, looked up): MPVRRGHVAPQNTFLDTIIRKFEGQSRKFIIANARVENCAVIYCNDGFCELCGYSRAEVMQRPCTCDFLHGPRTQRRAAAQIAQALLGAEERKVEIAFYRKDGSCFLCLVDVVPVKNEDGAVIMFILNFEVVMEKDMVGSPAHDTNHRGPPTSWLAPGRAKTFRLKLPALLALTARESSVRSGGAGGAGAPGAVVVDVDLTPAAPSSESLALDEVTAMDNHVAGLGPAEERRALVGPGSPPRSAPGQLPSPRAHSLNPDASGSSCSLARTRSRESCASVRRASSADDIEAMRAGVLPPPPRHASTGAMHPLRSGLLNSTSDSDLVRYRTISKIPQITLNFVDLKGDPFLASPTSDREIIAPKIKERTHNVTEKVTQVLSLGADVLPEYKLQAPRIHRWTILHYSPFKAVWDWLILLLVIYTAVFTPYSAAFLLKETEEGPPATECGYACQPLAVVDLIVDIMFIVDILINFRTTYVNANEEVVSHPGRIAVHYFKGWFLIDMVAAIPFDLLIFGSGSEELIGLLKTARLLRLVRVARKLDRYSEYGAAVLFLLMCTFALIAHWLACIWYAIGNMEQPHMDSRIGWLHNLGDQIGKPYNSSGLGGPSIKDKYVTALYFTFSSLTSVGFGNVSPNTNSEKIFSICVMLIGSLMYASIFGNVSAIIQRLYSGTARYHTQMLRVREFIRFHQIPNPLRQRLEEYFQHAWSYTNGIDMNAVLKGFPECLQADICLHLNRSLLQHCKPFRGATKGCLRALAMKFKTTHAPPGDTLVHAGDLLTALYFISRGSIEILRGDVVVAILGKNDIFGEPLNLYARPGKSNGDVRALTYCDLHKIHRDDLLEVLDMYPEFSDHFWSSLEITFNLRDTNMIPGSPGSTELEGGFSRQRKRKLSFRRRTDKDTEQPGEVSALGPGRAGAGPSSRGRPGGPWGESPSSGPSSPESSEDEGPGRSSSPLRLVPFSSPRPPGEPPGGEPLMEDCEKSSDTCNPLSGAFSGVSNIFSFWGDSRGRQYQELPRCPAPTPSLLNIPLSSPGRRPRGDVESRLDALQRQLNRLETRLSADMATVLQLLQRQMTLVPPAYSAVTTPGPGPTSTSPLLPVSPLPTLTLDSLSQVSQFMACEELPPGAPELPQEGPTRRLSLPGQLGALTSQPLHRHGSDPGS
row,SMILES,Potency
1,Cc1ccc2c(c1)OCC(=O)CO2,inactive
2,CC(C)N(c1ccccc1)C(C)C,inactive
3,C=C(C)C(=O)OCc1ccccc1,inactive
4,CC(N)C(=O)OC(C)(C)Cc1ccc(Cl)cc1 (stereo not given),inactive
5,O=C(CCNNC(=O)c1ccncc1)NCc1ccccc1,inactive
6,COP(=O)(OC)OC(c1ccc(Cl)cc1)P(=O)(OC)OC (stereo not given),inactive
7,CCCC(=O)C(C)=O,inactive
8,C[C@@H](Oc1ccc(CNC(=O)c2cccnc2Oc2ccc3c(c2)OCO3)c(F)c1)C(=O)O,inactive
9,CCCCCCCCCCl,inactive
10,CCCCCCCCCCCCCC,inactive
11,CO[C@@H]1[C@@H](OC(N)=O)[C@@H](O)[C@H](Oc2ccc3c(O)c(NC(=O)c4ccc(O)c(CC=C(C)C)c4)c(=O)oc3c2C)OC1(C)C,inactive
12,C=COCCOCCOCCOC=C,inactive
13,O=C(O)C(=O)Cc1ccccc1,inactive
14,O=C1c2ccccc2C(=O)C1c1ccccc1,inactive
15,C=Cc1ccccn1,inactive
16,N#Cc1ccc(C(=O)O)cc1,inactive
17,BrCCCCCBr,inactive
18,c1ccc2nccnc2c1,inactive
19,Nc1ccc2cc(S(=O)(=O)O)cc(O)c2c1,inactive
20,N[C@@H](CCC(=O)Nc1ccc([N+](=O)[O-])cc1)C(=O)O,inactive
21,O=C1CC(c2ccc(Cl)cc2)CC(=O)N1,inactive
22,CN=C(NC#N)Nc1ccc(C2=NNC(=O)CC2C)cc1 (stereo not given),inactive
23,CC(=O)N[C@@H](CCC(=O)O)C(=O)O,inactive
24,CC(=O)Nc1ccc(S(=O)(=O)Cl)cc1,inactive
25,CCCOC(=O)C(C)O (stereo not given),inactive
26,C[C@H](CCC(=O)O)[C@H]1CC[C@H]2[C@@H]3C(=O)C[C@@H]4CC(=O)CC[C@]4(C)[C@H]3CC(=O)[C@]12C,inactive
27,CCCC/C=C\CCCCCCCCCC=O,inactive
28,COc1nccnc1NS(=O)(=O)c1ccc(N)cc1,inactive
